Compound activity (PubChem BioAssay)
RBX1-CUL1 inh – inhibitors of human ROC1-CUL1 ubiquitin ligase activity; 140,000 compounds, 0.6% hits; in vitro K48 di-Ub FRET, acceptor:donor ratio, 45 min; inhibition, % at 10 µM; E3 ubiquitin-protein ligase RBX1 (Homo sapiens) + Cullin-1 (Homo sapiens), P62877+Q13616; in the data active means inhibition above about 25%
Target sequence (P62877 whole entry, looked up): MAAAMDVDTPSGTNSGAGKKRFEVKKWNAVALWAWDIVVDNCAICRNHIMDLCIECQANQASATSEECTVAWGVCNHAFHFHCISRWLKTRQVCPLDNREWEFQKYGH
Target sequence (Q13616 whole entry, looked up): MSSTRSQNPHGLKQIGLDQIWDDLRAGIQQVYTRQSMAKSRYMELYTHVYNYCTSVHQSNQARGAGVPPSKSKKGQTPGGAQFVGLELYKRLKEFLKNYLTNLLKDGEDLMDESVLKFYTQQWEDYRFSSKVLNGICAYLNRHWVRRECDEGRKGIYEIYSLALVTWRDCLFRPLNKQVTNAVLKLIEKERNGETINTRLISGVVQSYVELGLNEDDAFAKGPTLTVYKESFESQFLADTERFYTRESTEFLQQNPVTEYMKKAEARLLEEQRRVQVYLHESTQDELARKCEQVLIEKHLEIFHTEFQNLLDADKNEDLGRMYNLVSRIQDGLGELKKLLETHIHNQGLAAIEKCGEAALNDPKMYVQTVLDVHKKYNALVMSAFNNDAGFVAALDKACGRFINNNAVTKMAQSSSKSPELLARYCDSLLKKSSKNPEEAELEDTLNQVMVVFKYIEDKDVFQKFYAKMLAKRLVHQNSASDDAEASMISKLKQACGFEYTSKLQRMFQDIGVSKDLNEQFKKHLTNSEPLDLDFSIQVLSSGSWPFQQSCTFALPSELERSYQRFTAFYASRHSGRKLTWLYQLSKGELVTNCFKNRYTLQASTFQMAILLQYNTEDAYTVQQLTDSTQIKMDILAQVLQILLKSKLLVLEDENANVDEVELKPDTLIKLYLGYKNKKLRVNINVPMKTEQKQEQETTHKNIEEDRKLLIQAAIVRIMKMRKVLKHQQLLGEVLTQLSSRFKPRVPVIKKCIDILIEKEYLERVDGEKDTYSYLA
* marks the source's active call; other numbers are inactive results. The sample as a whole holds a higher share of hits than the screen did.

SMILES | RBX1-CUL1 inh
COc1cc(C2C3=C(CC(C)(C)CC3=O)OC(=N)C2C#N)ccc1OCc1ccccc1 (stereo not given) | -2.1
O=C1COc2ccc(Cl)cc2N1Cc1c(F)cccc1Cl | 6.2
CCc1cccc(C)c1NS(=O)(=O)c1cc2[nH]c(=O)c(=O)[nH]c2cc1C | 43.5*
CCOCC(=O)Nc1nnc(CC)s1 | 4.9
O=C1C(Br)=CC2=C(c3ccccc3C(=O)O)C3C=C(Br)C(=O)C(Br)C3OC2=C1Br (stereo not given) | 116.6*
COc1ccc(/C=C2\N=C(c3ccccc3)OC2=O)cc1[N+](=O)[O-] | 0.1
CSc1ccccc1NC(=O)CN1CCN(c2ccccc2F)CC1 | -1.5
COc1ccc(-c2[nH]c3ccccc3c2SCCNC(=O)c2ccc(S(=O)(=O)N(C)C)cc2)cc1 | -0.2
O=C1C=C(c2ccccc2)OC(=O)C1 | 1.4
CCOC(c1ccccc1)c1ccc2c(c1)CN(C(=O)c1cccc(C#CC(C)(C)O)c1)CCO2 (stereo not given) | 2.9
COc1ccc(CC2CN(c3ccccn3)CCO2)cc1 (stereo not given) | -10.2
O=C1/C(=C/c2ccc(O)cc2)CS(=O)(=O)c2ccccc21 | 6.4
COc1c(Cl)ccc(S(=O)(=O)N2CCCC2)c1Cl | -4.8
CN1C(=O)C=C(c2ccccc2)CC1=O | 98.6*
CCC(C)(C)C1CCC(NC(=O)c2c(C)noc2C)CC1 (stereo not given) | 6.7
Cc1[nH]n(-c2ccccc2)c(=O)c1C(C[N+](=O)[O-])c1ccc(Cl)cc1 (stereo not given) | 1.8
CC(=O)Nc1ccc2c(c1)C1C=CCC1C(c1ccccc1F)N2 (stereo not given) | -7.5
O=C(O)c1ccc(C2Nc3cccc4cccc(c34)N2)cc1 | 92.7*
CCOc1cc(/C=C2\C(=O)NC(=S)N(c3ccc(Br)cc3)C2=O)cc(Br)c1O | 7.2
CCOc1ccc(S(=O)(=O)N2CCOCC2)cc1 | -6.9
CCOc1ccc(/C=C2/C(=O)NN(c3ccc(Cl)cc3)C2=O)cc1OC | -7.1
O=C(Oc1ccccc1C(=O)Oc1ccccc1)c1ccccc1 | 1.8
CCc1ccc(/C=C2\C(=O)NN(c3ccc(Cl)c(Cl)c3)C2=O)cc1 | 81.1*
COc1cc(/C=C2/C(=O)NN(c3ccc(I)cc3)C2=O)cc(Br)c1OC(C)=O | 3.4
CCOC(=O)C1=C(C)N=c2s/c(=C/c3cc(I)c(OC)c(OC)c3)c(=O)n2C1c1ccc(N(C)C)cc1 (stereo not given) | 8.2
SMILES | RBX1-CUL1 inh
Fc1ccc(Nc2nc(Nc3ccc(F)cc3F)nc(N3CCOCC3)n2)cc1 | -3.5
CCOC(=O)C#CCN1C(=O)c2ccccc2C1=O | 40.4*
COC(=O)C(NC(=O)c1ccc(Cl)cc1Cl)(Nc1cc(C)ccn1)C(F)(F)F (stereo not given) | 7.5
Cc1ccc(OCCCCCN2CCNCC2)cc1 | 0.3
Cc1[nH]n(-c2ccccc2)c(=O)c1C(c1ccc(OCc2ccc(F)cc2)cc1)c1c(C)[nH]n(-c2ccccc2)c1=O | -6.9
COc1cc(/C=C2\C(=O)N(c3ccc(Cl)cc3)N=C2C(F)(F)F)ccc1OC(=O)c1ccco1 | -3.3
CCC(=O)N1CCc2cc(S(=O)(=O)NC(CC(C)C)C(=O)NCCc3ccccc3)ccc21 (stereo not given) | -0.4
Cc1c(C(=O)Nc2ccc(CN3CCCCC3)cc2)c(-c2ccccc2)nn1-c1ccccc1 | -3.6
COCc1ccc(C(=O)Nc2ccc(-c3nc(CNC(=O)C(=O)CC(C)C)c(C)o3)cc2)o1 | 5.1
COc1cc(/C=C2/C(=O)N(c3ccc(Cl)c(Cl)c3)N=C2C)ccc1OCc1ccccc1 | -0.5
CSC1=N/C(=C\c2ccc(C(=O)O)cc2)C(=O)S1 | 49.7*
Cc1[nH]nc2c1C1(CCSCC1)C(C#N)C(=N)O2 (stereo not given) | 1.8
O=C1NC(=S)N(c2cccc(F)c2)C(=O)/C1=C/c1ccc(Sc2ccc(Cl)cc2)o1 | 0.3
CC1=C(c2ccccc2)OC2(c3ccccc3)CC(c3cccc(Br)c3)N(C(=O)c3ccccc3)c3ccccc3N2C1=O (stereo not given) | 1.1
Cc1cc(NC(=O)Cn2nc(C(F)(F)F)cc2C2CC2)no1 | 1.8
O=C(O)CSc1ccc(Cl)cc1 | 1.3
Nc1cccc2c1C(=O)N(c1cccc(F)c1)C2=O | -1.4
c1ccc(CSc2nc3ccccc3o2)c(CSc2nc3ccccc3o2)c1 | -0.6
CC1(C)CC(n2c(=O)c3c(n4cnnc24)-c2ccccc2CC32CCCCC2)CCO1 (stereo not given) | -9.9
CCc1ccc(S(=O)(=O)NC(C)c2ccccc2)cc1 (stereo not given) | -9.7
COc1cc(/C=C2/C(=O)NN(c3ccc(C)c(C)c3)C2=O)ccc1OCC(=O)N1CCOCC1 | 0.1
CCCCCOc1ccc([N+](=O)[O-])cc1C(=O)Nc1cc2nc3ccccc3nc2cc1NC(=O)c1cc([N+](=O)[O-])ccc1OCCCCC | 7.3
Cc1cccc(C(=O)N2CCC(N3CCC(C(=O)NCc4cccnc4)CC3)CC2)c1 | -6.0
CCOc1cc(C(c2c(C)[nH]n(-c3ccccc3)c2=O)c2c(C)[nH]n(-c3ccccc3)c2=O)ccc1OCc1ccc(Cl)cc1 | 18.8
CCOc1ccc(/C=c2\oc3cccc4c(OC)ccc(c2=O)c34)cc1OC | 6.7
CCSc1nnc(NC(=O)OC)s1 | -6.0
CN(CCC(=O)/C=C/c1ccc(Cl)c(Cl)c1)CCc1ccc2c(c1)OCO2 | 82.6*
CCC(C)C(=O)Nc1ccc(OC)cc1 (stereo not given) | -3.4
